This note sets out measurements from PubChem BioAssay (NCATS).

Results filed as inconclusive are left out. Active and inactive are the calls of the source. Calls come from the whole dose curve; as a rule, active = well fitted curve in the direction sought with a large enough effect; inconclusive = small, poorly fitted or top-dose-only effect, or another doubt; inactive = no such curve, though single readings can be large; an effect the other way counts as inactive or inconclusive.

Assay [1] can be described thus: qHTS assay to identify small molecule inhibitors of chordoma cells - UCH-1 (AID 1259355). Note: nearly all actives have a fitted effect of over 55% in size. Conditions: UCH-1 chordoma viability, CellTiter-Glo, 48 h, combination, with auranofin plus four topoisomerase inhibitors; series mostly up to 46.1 µM. Put shortly:
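Seed 800 cells per well; incubate overnight at 37 C, 5% CO2. Add test compounds (15 concentrations), then the auranofin–topoisomerase-agent combination. Incubate 48hr, add CellTiter-Glo, wait 30min, read luminescence.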
(Quantitative high-throughput screening tests each substance at several concentrations.)

A short description of assay [2]: qHTS assay to identify small molecule inhibitors of chordoma cells - UCH-2 (AID 1259356). Particulars: UCH-2 chordoma viability, CellTiter-Glo ATP luminescence, 48 h; series mostly up to 46.1 µM.
Assay [3] can be described thus: P-glycoprotein substrates identified in KB-8-5-11 adenocarcinoma cell line, qHTS therapeutic library screen (AID 1346987). Note: nearly all actives have a fitted effect of over 65% in size. Note: potency is the fitted concentration of half-maximal effect. Particulars: KB-8-5-11 (P-gp overexpressing) viability, CellTiter-Glo, 72 h; series mostly up to 44.5 µM. Put shortly: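 KB-8-5-11, a colchicine-selected P-gp-overexpressing KB-3-1 subline, was grown without colchicine for the assay. Cells were seeded at 500 cells/well, dosed in concentration-response and incubated 72 h at 37 degree C, 5% CO2. Viability was read by CellTiter-Glo luminescence.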

For `C=O`, the Potency entry in assay [1], in assay [2] and in assay [3] was “inactive” in each case.

For the compound `C[C@H](CCC(=O)O)[C@H]1CC[C@H]2[C@@H]3[C@H](O)C[C@@H]4C[C@H](O)CC[C@]4(C)[C@H]3C[C@H](O)[C@]12C`, the Potency result in assay [1], in assay [2] and in assay [3] was “inactive” in each case.

As to `COC(=O)[C@@H](N)CS`, the Potency result in assay [1], in assay [2] and in assay [3] was “inactive” each time.

As for `C=Cc1ccc(S(=O)(=O)O)cc1`, the Potency entry in assay [1], in assay [2] and in assay [3] was “inactive” throughout.

Consider `Cc1ncc(C[n+]2csc(CCOP(=O)(O)OP(=O)(O)O)c2C)c(N)n1`, for which the Potency entry in assay [1], in assay [2] and in assay [3] was “inactive” each time.

Consider `OC[C@H]1O[C@@H](O[C@H]2[C@H](O)[C@@H](O)[C@H](O)O[C@@H]2CO)[C@H](O)[C@@H](O)[C@@H]1O`, for which the Potency entry in assay [1], in assay [2] and in assay [3] was “inactive” in each case.

In the case of `Cn1cc(NC(=O)c2cc(NC(=O)c3cc(NC=O)cn3C)cn2C)cc1C(=O)NCCC(=N)N`, the Potency result in assay [1], in assay [2] and in assay [3] was “inactive” in each case.

As to `CCc1cn([C@H]2C[C@H](O)[C@@H](CO)O2)c(=O)[nH]c1=O`, the Potency result in assay [1], in assay [2] and in assay [3] was “inactive” in each case.

Turning to `CCCCCCCCCCCCCCCCCC(=O)OCC(C)O` (configuration not stated), the Potency result in assay [1], in assay [2] and in assay [3] was “inactive” in each case.

Take `CCCOc1cc(N)ccc1C(=O)OCCN(CC)CC`: the Potency result in assay [1], in assay [2] and in assay [3] was “inactive” throughout.

`C=C(C)C1CC=C(C)CC1` (configuration not stated): the Potency entry in assay [1], in assay [2] and in assay [3] was “inactive” in each case.

Regarding `O=C1CCC(c2ccccc2)(C2CCN(Cc3ccccc3)CC2)C(=O)N1` (configuration not stated), the Potency entry in assay [1], in assay [2] and in assay [3] was “inactive” each time.

On to `CC(C)(CO)[C@@H](O)C(=O)NCCCC(=O)O`, for which the Potency result in assay [1], in assay [2] and in assay [3] was “inactive” each time.

For `O=C(O)c1ccc(NC2OC[C@@H](O)[C@H](O)[C@H]2O)cc1` (some centres not stated), the Potency entry in assay [1], in assay [2] and in assay [3] was “inactive” each time.

`CO[C@H]1C[C@H](O[C@@H]2/C(C)=C/C[C@@H]3C[C@@H](C[C@]4(CC[C@H](C)[C@@H](C5CCCCC5)O4)O3)OC(=O)[C@@H]3C=C(C)/C(=N/O)[C@H]4OC/C(=C\C=C\[C@@H]2C)[C@]43O)O[C@@H](C)[C@@H]1O`: the Potency entry in assay [1], in assay [2] and in assay [3] was “inactive” in each case.

`COc1ccc2cc([C@H](C)CO)ccc2c1`: the Potency entry in assay [1], in assay [2] and in assay [3] was “inactive” each time.

With `OCCCNc1ccccc1`, the Potency entry in assay [1], in assay [2] and in assay [3] was “inactive” in each case.

Regarding `CCCCC[C@H](O)/C=C/[C@@H]1[C@H]2C/C(=C/CCCC(=O)O)O[C@H]2C[C@H]1O`, the Potency entry in assay [1], in assay [2] and in assay [3] was “inactive” throughout.

In the case of `O=C[C@H](O)[C@@H](O)[C@@H](O)[C@H](O)CO`, the Potency entry in assay [1], in assay [2] and in assay [3] was “inactive” in each case.

On to `CC1CCCC(C)N1NC(=O)c1ccc(Cl)c(S(N)(=O)=O)c1` (configuration not stated), for which the Potency result in assay [1], in assay [2] and in assay [3] was “inactive” in each case.

Take `C[C@]12CCC(=O)C[C@@H]1CC[C@@H]1[C@@H]2CC[C@]2(C)C=CC[C@@H]12`: the Potency result in assay [1], in assay [2] and in assay [3] was “inactive” in each case.

With `CCCCCCOC(=O)c1cccnc1`, the Potency result in assay [1], in assay [2] and in assay [3] was “inactive” in each case.

Take `NC(=O)CC[C@@H]1NC(=O)[C@H](Cc2ccccc2)NC(=O)[C@H](Cc2ccc(O)cc2)NC(=O)[C@@H](N)CSSC[C@@H](C(=O)N2CCC[C@H]2C(=O)N[C@@H](CCCN=C(N)N)C(=O)NCC(N)=O)NC(=O)[C@H](CC(N)=O)NC1=O`: the Potency result in assay [1], in assay [2] and in assay [3] was “inactive” throughout.

With `CCCCO`, the Potency result in assay [1], in assay [2] and in assay [3] was “inactive” each time.

With `O=C(Nc1ccc(O)cc1)c1ccccc1O`, the Potency entry in assay [1], in assay [2] and in assay [3] was “inactive” each time.

`CC(C)(C)NCC(O)c1ccc(O)c(CO)n1` (configuration not stated): the Potency entry in assay [1], in assay [2] and in assay [3] was “inactive” in each case.

On to `C[C@@H]1C[C@H]2[C@@H]3C[C@H](F)C4=CC(=O)C=C[C@]4(C)[C@@]3(Cl)[C@@H](O)C[C@]2(C)[C@H]1C(=O)COC(=O)C(C)(C)C`, for which the Potency result in assay [1], in assay [2] and in assay [3] was “inactive” throughout.

Consider `Nc1nc(NC2CC2)c2ncn([C@@H]3C=C[C@@H](CO)C3)c2n1`, for which the Potency result in assay [1], in assay [2] and in assay [3] was “inactive” throughout.

`CC/C=C\C/C=C\C/C=C\CCCCCCCC(=O)O`: the Potency result in assay [1], in assay [2] and in assay [3] was “inactive” throughout.

For `CNCC(O)c1ccc(OC(=O)C(C)(C)C)c(OC(=O)C(C)(C)C)c1` (configuration not stated), the Potency entry in assay [1], in assay [2] and in assay [3] was “inactive” in each case.

For `Nc1nc(/C(=C/CC(=O)O)C(=O)N[C@@H]2C(=O)N3C(C(=O)O)=CCS[C@H]23)cs1`, the Potency result in assay [1], in assay [2] and in assay [3] was “inactive” each time.

For `Cc1ncc(C[n+]2csc(CCO)c2C)c(N)n1`, the Potency entry in assay [1], in assay [2] and in assay [3] was “inactive” throughout.

On to `O=C1NCCN1c1ncc([N+](=O)[O-])s1`, for which the Potency result in assay [1], in assay [2] and in assay [3] was “inactive” each time.

`OC[C@@H](O)C(O)[C@H](O)CO`: the Potency result in assay [1], in assay [2] and in assay [3] was “inactive” throughout.

Take `CC1CS(=O)(=O)CCN1/N=C/c1ccc([N+](=O)[O-])o1` (configuration not stated): the Potency result in assay [1], in assay [2] and in assay [3] was “inactive” throughout.

Consider `CCCCCCCCCCCC(=O)OCC(O)CO` (configuration not stated), for which the Potency result in assay [1], in assay [2] and in assay [3] was “inactive” each time.

In the case of `CC(C)C[C@@H](NC(=O)[C@@H](O)[C@H](N)Cc1ccccc1)C(=O)O`, the Potency entry in assay [1], in assay [2] and in assay [3] was “inactive” in each case.

In the case of `CC1=CCC2CC1C2(C)C` (configuration not stated), the Potency result in assay [1], in assay [2] and in assay [3] was “inactive” each time.

As for `CN1CCN(C(c2ccccc2)c2ccc(Cl)cc2)CC1` (configuration not stated), the Potency result in assay [1], in assay [2] and in assay [3] was “inactive” each time.

As to `CC(=O)Oc1cccc(C(=O)O)c1OC(C)=O`, the Potency entry in assay [1], in assay [2] and in assay [3] was “inactive” in each case.

Consider `c1ccc2cc(C3=NCCN3)ccc2c1`, for which the Potency entry in assay [1], in assay [2] and in assay [3] was “inactive” in each case.

Take H-RKDVY-OH: the Potency result in assay [1], in assay [2] and in assay [3] was “inactive” each time.

Regarding `C[C@H](O)CN(C)C`, the Potency result in assay [1], in assay [2] and in assay [3] was “inactive” throughout.

Regarding `CC(O)[C@H]1CC[C@H]2[C@@H]3CC[C@@H]4C[C@@H](O)CC[C@]4(C)[C@H]3CC[C@]12C` (some centres not stated), the Potency entry in assay [1] and in assay [2] was “inactive” each time. Further, the Potency in assay [3] is 6.51 µM (active).
